Hits are enriched below; roughly 3.5% of the tested compounds scored in any of these assays.
ANO1 block: TMEM16A chloride channel inhibitors, primary screen, cell-based, HTS; HEK293 TMEM16A/YFP iodide influx fluorescence, ionomycin; normalized B-score (activity score, 25-100; higher = stronger inhibition) at 10 µM; 310,000 tested, 1.2% active; AID 588511, 2011;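 active means ratio plate-corrected score three or more library SD toward inhibition, starting fluorescence score within five deviations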;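 further: score derived from kinetic fluorescence span divided by baseline fluorescence per well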
Target sequence (Q8BHY3 whole entry, looked up): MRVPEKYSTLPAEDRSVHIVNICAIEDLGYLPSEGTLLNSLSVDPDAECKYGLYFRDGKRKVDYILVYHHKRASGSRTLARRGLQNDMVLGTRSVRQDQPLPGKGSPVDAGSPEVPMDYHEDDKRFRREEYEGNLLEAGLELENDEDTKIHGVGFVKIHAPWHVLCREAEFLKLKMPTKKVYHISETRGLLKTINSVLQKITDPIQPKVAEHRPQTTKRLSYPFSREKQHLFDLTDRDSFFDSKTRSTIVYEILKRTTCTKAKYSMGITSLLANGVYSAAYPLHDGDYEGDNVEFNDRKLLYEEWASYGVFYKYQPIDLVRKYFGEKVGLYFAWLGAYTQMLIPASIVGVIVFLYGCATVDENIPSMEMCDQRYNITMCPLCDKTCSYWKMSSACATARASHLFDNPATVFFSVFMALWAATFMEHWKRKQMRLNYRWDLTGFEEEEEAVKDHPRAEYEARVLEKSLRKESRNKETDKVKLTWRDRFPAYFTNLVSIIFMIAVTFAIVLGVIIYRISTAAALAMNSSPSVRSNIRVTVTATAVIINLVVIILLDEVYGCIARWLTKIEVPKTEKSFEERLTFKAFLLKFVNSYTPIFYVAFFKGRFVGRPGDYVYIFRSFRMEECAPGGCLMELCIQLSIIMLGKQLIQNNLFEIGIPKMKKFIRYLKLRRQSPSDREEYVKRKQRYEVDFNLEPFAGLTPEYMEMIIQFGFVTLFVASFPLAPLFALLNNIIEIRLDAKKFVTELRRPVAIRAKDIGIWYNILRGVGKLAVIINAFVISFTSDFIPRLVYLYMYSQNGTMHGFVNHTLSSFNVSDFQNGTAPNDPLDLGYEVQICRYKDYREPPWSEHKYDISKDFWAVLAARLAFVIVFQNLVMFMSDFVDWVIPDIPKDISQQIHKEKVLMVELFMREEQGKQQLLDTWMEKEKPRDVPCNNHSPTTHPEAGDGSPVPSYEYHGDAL
KCNK3 inh: human KCNK3 channel inhibitors, primary screen, CHO cells, FluxOR thallium flux, B-score; Potassium channel subfamily K member 3 (Homo sapiens), O14649; B-score at 10 µM; FluxOR fluorescence; hits give low values; 340,000 tested, 0.84% active;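 active means B-score under library mean minus 4 SD, starting fluorescence ratio at most library mean plus 5 SD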;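 further: more negative B-score means stronger inhibition of thallium flux through KCNK3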
TMEM16A act: TMEM16A chloride channel activators or potentiators, primary screen, cell-based, HTS; AID 623877, 2012; 340,000 tested, 0.3% active; HEK293 TMEM16A/YFP-H148Q/I152L, iodide quench fluorescence; hits give low values; B-score at 10 µM;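 active means fluorescence-ratio B-score plate-corrected deviation score at least 3 library SD below zero, with starting fluorescence score within 5 deviations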;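 further: channel opened by trigger with iodide after compound preincubation; score built on the fluorescence ratio of max minus min over baseline; more negative score means more quench and so TMEM16A activation or potentiation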
Kir21 inh: inhibitors of mouse Kir2.1 inward-rectifier potassium channel; Inward rectifier potassium channel 2 (Mus musculus), P35561; HEK293-Kir2.1, FluxOR thallium flux fluorescence; hits give low values; B-score at 10 µM; 310,000 tested, 0.85% active;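 active means fluorescence ratio B-score at or below minus 3 SD of library scores, with starting-brightness B-score within 2 SD, cut at about -4.2 in these data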;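 further: channel flux triggered by added potassium and thallium sulfate stimulus; B-score of peak minus minimum fluorescence over baseline after thallium stimulus; more negative B-score means stronger Kir2.1 block with less thallium influx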
KCNK9 block: KCNK9 potassium channel inhibitors, primary screen, HEK293 cells, thallium flux; Potassium channel subfamily K member 9 (Homo sapiens), Q9NPC2; FluxOR thallium flux fluorescence; hits give low values; B-score at 10 µM; 310,000 tested, 1.2% active;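 active means ratio B-score over 3 SD below the library mean, with starting fluorescence within 5 SD of its mean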;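 further: negative B-score means less thallium flux so channel inhibition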
KCNK9 inh conf: KCNK9 potassium channel inhibitors, confirmation, HEK293 cells, thallium flux, duplicate | shares compounds with KCNK9 block | FluxOR thallium flux fluorescence | inhibition, % at 10 µM | 4,900 tested, 43% active;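 active means thallium signal inhibited by more than 5 SD of the compound-free buffer control wells, on both duplicate plates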;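 further: 0% = assay buffer control wells without compound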
Kir21 sel: mouse Kir2.1 channel inhibition, confirmation, selectivity assay for KCNK9 modulator project, cell-based, HEK293, thallium flux; shares compounds with KCNK9 block; Kir2.1 cells, FluxOR thallium flux fluorescence; inhibition, % at 10 µM; 4,900 tested, 4% active;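 active means thallium signal drop more than 5 SD beyond the mean of the no-compound control wells, seen in both duplicate plates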;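 further: signal is fluorescence rise after thallium addition divided by baseline fluorescence; plate controls were assay buffer only for no effect and full block by chlorpromazine control for full effect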
HEK293 Tl ctr: thallium flux in non-induced HEK293 cells, confirmation, counter-screen for KCNK9 inhibitor project, cell-based, second counter screen, non-induced KCNK9-HEK293; AID 492997, 2010; inhibition, % at 10 µM; shares compounds with KCNK9 block; FluxOR thallium flux; 4,900 tested, 40% active;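 active means thallium signal drop beyond 5 SD of the untreated control mean, on both duplicate plates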;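 further: plate controls were buffer only IC0 wells for no effect and SID17386958 at its maximal inhibitory level for full effect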
KCNK3 inh conf: retest of human KCNK3 channel inhibitors, confirmation, CHO cells, FluxOR thallium flux, triplicate; shares compounds with KCNK3 inh; FluxOR fluorescence; 0% buffer, 100% carvedilol maximal block; ratio percent of control, % at 10 µM; 2,400 tested, 99% active; AID 651638, 2012;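 active means ratio percent of control, averaged over triplicates, above buffer control mean plus 5 SD, cut at about 64% in these data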;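 further: ratio is the fluorescence rise from min to max over baseline after thallium stimulus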
KCNK3 uninduced: thallium flux inhibition in non-induced cells, primary screen, counter-screen for KCNK3 inhibitor project, cell-based, non-induced KCNK3 line, FluxOR thallium, triplicate; shares compounds with KCNK3 inh; thallium flux ratio (lower = more inhibition) at 10 µM; 2,400 tested, 40% active; non-induced KCNK3 parental cells; hits give low values;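 active means thallium flux ratio, averaged over three wells, more than 5 SD below the buffer control mean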;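 further: host cells are CHO cells without KCNK3 induction; ratio is peak minus trough fluorescence over baseline then normalized to buffer controls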
The depositor's hits bear a star; i = inactive; . = not tested or not shown.

SMILES | ANO1 block | KCNK3 inh | TMEM16A act | Kir21 inh | KCNK9 block | KCNK9 inh conf | Kir21 sel | HEK293 Tl ctr | KCNK3 inh conf | KCNK3 uninduced
COc1ccc(-c2cccc(NC(=O)c3cccs3)c2)nn1 | i | -10* | i | 0.54 | -9.1* | 35%* | i | i | 96* | i
COc1ccc(OCCOCCOc2ccc(C)cc2[N+](=O)[O-])cc1 | i | i | i | -0.02 | i | . | . | . | . | .
CSc1cccc(NC(=O)/C=C/c2ccccc2)c1 | i | i | i | 0.41 | i | . | . | . | . | .
O=c1c2c3n(c(=S)nc2[nH]n1-c1ccccc1)CCCCC3 | i | i | i | 2.4 | i | . | . | . | . | .
Cc1cccc(-c2nnc(-c3cccc(NC(=O)Cc4cccs4)c3)o2)c1 | i | -16* | i | -0.13 | -17* | 54%* | i | 30%* | 148* | 0.14*
Cc1cccc(C(C)C)c1-n1nnnc1-c1ccccc1 | i | -10* | i | 0.15 | -12* | 53%* | i | 40%* | 117* | i
O=C(NCc1cn(-c2ccccc2)nc1-c1ccc(F)cc1)c1cccc([N+](=O)[O-])c1 | i | -8.8* | i | 1.3 | -17* | 78%* | i | 31%* | 104* | 0.14*
Clc1ccc(CNC2CCCC2)c(Cl)c1 | i | i | i | -1.1 | i | . | . | . | . | .
COc1ccc(Cl)cc1NC(=O)CCN1CCN(C)CC1 | i | i | i | 0.37 | i | . | . | . | . | .
COCc1cc(C)nc(SCc2ccc(F)cc2)c1C#N | i | i | i | -1.1 | i | . | . | . | . | .
COCCN(C(=O)c1ccc(OC2CCN(S(=O)(=O)N(C)C)CC2)cc1)C(C)C | i | i | i | 0.99 | i | . | . | . | . | .
CC(C)=CCc1c(O)cc(O)c2c1OC(c1ccc(O)cc1)CC2=O (stereo not drawn) | i | -15* | i | -6.4* | -12* | 48%* | i | i | 139* | 0.11*
COc1ccc(NC(=O)Nc2c(C)n(-c3ccccc3)c(=O)n2C)cc1OC | i | i | i | -2.9 | i | . | . | . | . | .
COc1ccccc1NS(=O)(=O)c1ccc(OC)c(OC)c1 | i | i | i | -2.7 | i | . | . | . | . | .
CSc1ccc(Cl)c(C(=O)NCCOc2cc(C(C)C)ccc2C)c1 | i | -10* | i | 1.8 | -20* | 72%* | i | 38%* | 128* | 0.13*
CCC(C)n1c(SCC(=O)Nc2cc(C(C)(C)C)nn2-c2ccccc2)nc2ccccc2c1=O (stereo not drawn) | i | i | i | 0.06 | -8.2* | 40%* | i | 38%* | 105* | 0.13*
COc1ccccc1-n1nnnc1SCC(=O)N(C)C1CCS(=O)(=O)C1 (stereo not drawn) | . | i | i | . | . | . | . | . | . | .
O=c1c2ccccc2nc(SCc2ccccc2)n1Cc1ccco1 | i | -11* | i | -0.78 | -12* | 62%* | i | 43%* | 104* | i
COc1cc2c(cc1OC)C(c1cccc([N+](=O)[O-])c1)N(C(=O)c1ccc(F)cc1)CC2 (stereo not drawn) | i | -11* | i | 0.41 | -17* | 74%* | i | 38%* | 96* | 0.15*
CCn1cc(Br)c(C(=O)Nc2ccc(F)c(Cl)c2)n1 | i | -11* | i | -1.1 | -12* | 46%* | i | 30%* | 104* | i
COC(=O)c1c(C(=O)OC)c(-c2ccc(Cl)c(Cl)c2)n2c1CCC2 | i | i | i | 0.01 | -8.2* | 32%* | i | 32%* | 92* | i
COc1cccc(-c2nn(-c3ccccc3)cc2/C=C\C(=O)c2cccs2)c1 | i | -12* | i | 0.05 | -9.5* | 39%* | i | 30%* | 89* | i
Cc1ccc(CSc2nc3ccccc3c(=O)n2Cc2ccco2)cc1 | i | -8.9* | i | 0.01 | -18* | 80%* | i | 45%* | 115* | 0.16*
CCOc1cc(/C=C2/C(=N)N3C(=NC2=O)SN=C3S(C)(=O)=O)ccc1OS(=O)(=O)c1ccccc1 | i | i | i | 1.3 | i | i | i | i | . | .
NS(=O)(=O)c1cccc(NC(=O)CCSc2ccccc2Cl)c1 | i | i | i | -2.9 | i | . | . | . | . | .
SMILES | ANO1 block | KCNK3 inh | TMEM16A act | Kir21 inh | KCNK9 block | KCNK9 inh conf | Kir21 sel | HEK293 Tl ctr | KCNK3 inh conf | KCNK3 uninduced
O=C(COC(=O)c1ccccc1NC(=O)c1ccccc1)c1ccc([N+](=O)[O-])cc1 | i | -9.6* | i | -0.73 | -14* | 73%* | i | 34%* | 104* | i
O=C(C/C=N/OCc1ccccc1F)c1cnc(-c2ccc(Cl)cc2)s1 | i | i | i | 0.04 | i | i | i | i | . | .
CCN(C(=O)COc1cc(=O)n(C)c2ccccc12)c1cccc(Cl)c1 | i | i | i | -2 | i | i | i | i | . | .
Fc1ccc(-c2csc3ncnc(N4CCN(c5ccccc5)CC4)c23)cc1 | i | -10* | i | -0.8 | -13* | i | i | 30%* | 117* | i
Cc1cc(C)cc(NC(=O)c2ccc(Cn3nc(C)c(Cl)c3C)o2)c1 | i | -9.4* | i | 0.55 | -10* | i | i | i | 137* | 0.12*
O=C(Nc1cccc(-c2nnc(-c3ccccc3)o2)c1)C1CCCCC1 | i | -11* | i | 0.04 | -8.8* | 34%* | i | 30%* | 96* | i
CN1\C(=C/C=C/C=C/C=[N+](C)C)C(C)(C)c2ccccc21 | . | -13* | i | -13* | -8.3* | 58%* | 76%* | 58%* | 155* | 0.085*
CC1CN(C(=O)N2c3ccccc3Sc3ccccc32)CC(C)O1 (stereo not drawn) | i | i | i | 1.6 | i | . | . | . | . | .
